Screening results from PubChem BioAssay.
PRC2 inh = blocks human EZH2/PRC2 H3K27 methylation | DELFIA TRF, 1 h | inhibition, % at 12.5 µM | 57,000 compounds, 0.35% hits | AID 651548;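 active = mean inhibition of replicates at least 50% and every single replicate also reaching 50%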;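 note: dimethyl H3K27 on biotinylated H3 21-44 peptide detected by antibody; plate controls were median neutral control wells for no effect and median positive control wells for full effect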
Target sequence (Q15910 whole entry, looked up): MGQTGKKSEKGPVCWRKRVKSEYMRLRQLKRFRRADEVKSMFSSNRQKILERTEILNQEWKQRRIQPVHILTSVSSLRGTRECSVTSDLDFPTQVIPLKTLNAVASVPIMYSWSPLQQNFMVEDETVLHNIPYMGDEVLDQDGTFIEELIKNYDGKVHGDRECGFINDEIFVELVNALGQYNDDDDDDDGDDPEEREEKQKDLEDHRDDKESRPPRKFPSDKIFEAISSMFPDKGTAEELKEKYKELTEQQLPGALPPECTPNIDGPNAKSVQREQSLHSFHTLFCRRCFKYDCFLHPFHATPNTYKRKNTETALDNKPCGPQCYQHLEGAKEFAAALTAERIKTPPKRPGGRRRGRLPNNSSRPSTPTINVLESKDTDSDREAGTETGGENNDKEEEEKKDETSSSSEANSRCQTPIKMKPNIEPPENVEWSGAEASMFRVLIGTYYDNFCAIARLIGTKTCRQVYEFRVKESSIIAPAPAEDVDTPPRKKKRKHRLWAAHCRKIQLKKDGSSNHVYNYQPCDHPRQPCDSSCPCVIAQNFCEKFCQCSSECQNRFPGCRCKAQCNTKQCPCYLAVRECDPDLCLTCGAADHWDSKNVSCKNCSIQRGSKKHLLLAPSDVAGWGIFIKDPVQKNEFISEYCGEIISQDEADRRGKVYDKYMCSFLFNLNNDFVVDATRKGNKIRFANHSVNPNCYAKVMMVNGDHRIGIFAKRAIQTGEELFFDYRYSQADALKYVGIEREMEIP
An asterisk follows results filed as active. This excerpt belongs to a sample that is enriched for hits.

SMILES	PRC2 inh
C[C@H]1CN([C@@H](C)CO)S(=O)(=O)c2ccc(/C=C/c3ccccc3)cc2O[C@H]1CN(C)Cc1ccccc1	10
CC(C(=O)Nc1cccc(C(F)(F)F)c1)N(c1ccc(Cl)cc1)S(C)(=O)=O (centres undefined)	-5
O=C(CSc1nc2[nH]ncc2c(=O)n1-c1ccccc1)Nc1ccc(F)c(Cl)c1	-21
Cc1cc(C)nc(NS(=O)(=O)c2ccc(NC(=O)c3ccc(C(=O)c4ccccc4)cc3)cc2)n1	7
COc1ccc([Si](C)(C)[C@@H]2[C@@H](CCO)O[C@]3(C(=O)N(C)c4ccccc43)[C@H]2C)cc1	12
C/C=C1\C(O[C@@H]2O[C@H](CO)[C@@H](O)[C@H](O)[C@H]2O)OC=C(C(=O)OC)C1CC(=O)OC[C@H]1O[C@@H](OCCc2ccc(O)cc2)[C@H](OC(=O)CC2C(C(=O)OC)=COC(O[C@@H]3O[C@H](CO)[C@@H](O)[C@H](O)[C@H]3O)/C2=C\C)[C@@H](O)[C@@H]1O (some centres undefined)	2
COc1ccc([Si](C)(C)[C@@H]2[C@@H](CCO)O[C@]3(C(=O)N(C)c4c(Br)cc(C)cc43)[C@H]2C)cc1	52*
Cn1c(NCCCN)nc2c1c(=O)n(Cc1ccccc1Cl)c(=O)n2C	-16
CC(=O)Nc1ccc(NC(=O)CSC2=NC(c3ccccc3)CC(=O)N2)cc1 (centres undefined)	-12
Cc1nnn(C23CC4CC(CC(C(=O)NC5CCCCCC5)(C4)C2)C3)n1	6
Cc1ccc(-n2c(SCC(=O)Nc3cccc(C)c3C)nnc2-c2ccncc2)cc1C	8
O=C1CC(c2ccc(O)cc2)Oc2cc(O[C@@H]3O[C@H](CO)[C@@H](O)[C@H](O)[C@H]3O)cc(O)c21 (some centres undefined)	-2
COc1ccc(C2CC(=O)c3c(O)cc(O[C@@H]4O[C@H](CO[C@@H]5O[C@@H](C)[C@H](O)[C@@H](O)[C@H]5O)[C@@H](O)[C@H](O)[C@H]4O)cc3O2)cc1 (some centres undefined)	21
COc1cccc(-c2nc(SCC(=O)Nc3cccc(C(F)(F)F)c3)[nH]c(=O)c2C#N)c1	68*
Cc1c(CCC(=O)O)c(=O)oc2cc(OCC(=O)O)ccc12	-22
CCCC#Cc1cnc2c(c1)C(=O)N([C@H](C)CO)C[C@H](C)[C@H](CN(C)C(=O)CN1CCOCC1)O2	95*
O=C(Oc1ccc([C@@H]2Oc3cc(O)cc(O)c3C[C@H]2O)cc1O)c1cc(O)c(O)c(O)c1	99*
O=C(O)c1ccc(C(Nc2ccccn2)c2cc(Cl)c3cccnc3c2O)cc1 (centres undefined)	-3
CC(=O)c1ccc(O[C@@H]2O[C@H](CO)[C@@H](O)[C@H](O)[C@H]2O)c(/C=C/C(C)(C)O)c1	5
Cc1cc2c(cc1O[C@@H]1O[C@H](CO[C@@H]3OC[C@@H](O)[C@H](O)[C@H]3O)[C@@H](O)[C@H](O)[C@H]1O)C(=O)c1ccccc1C2=O	-6
C[C@@H]1O[C@@H](O[C@@H]2[C@@H](O)[C@H](O[C@@H]3[C@@H](O)[C@@H](O)[C@H](O[C@H]4[C@H](OC(=O)[C@]56CCC(C)(C)C[C@H]5C5=CCC7[C@@]8(C)C[C@H](O)[C@H](O[C@@H]9O[C@H](C(=O)O)[C@@H](O)[C@H](O)[C@H]9O)[C@@](C)(CO)C8[C@H](O)C[C@@]7(C)[C@]5(C)C[C@H]6O)O[C@@H](CO)[C@@H]4O)O[C@H]3C)OC[C@H]2O)[C@H](O)[C@H](O)[C@H]1O (some centres undefined)	99*
COc1cccc2cc(C(=O)CC3(O)C(=O)N(Cc4ccccc4)c4ccc(Br)cc43)c(=O)oc12 (centres undefined)	14
CC(Sc1nc(-c2ccccc2)c(C#N)c(=O)[nH]1)C(=O)Nc1cccc(Cl)c1 (centres undefined)	63*
CCOc1ccc(C(Nc2cccc(C)n2)c2ccc3ccc(C)nc3c2O)cc1 (centres undefined)	-10
Fc1ccccc1-c1nnc(SCc2ccc(Br)cc2)n1Cc1ccco1	79*
SMILES	PRC2 inh
COc1cc([C@H]2OC[C@H]3[C@@H]2CO[C@@H]3c2ccc(O)c(OC)c2)ccc1O	80*
COC(OC)C1Nc2ccccc2C(=O)N1c1cccc(C(F)(F)F)c1 (centres undefined)	5
CN1C(=O)N[C@@H]2c3ccccc3O[C@@]1(C)[C@@H]2CO[Si](C)(C)C(C)(C)C	3
COc1ccc(NC(=O)CNC(=O)c2ccccc2F)cc1Cl	-10
C=CCNC(=O)[C@H]1[C@@H]2C(=O)O[C@@H](c3ccccc3)[C@@H](c3ccccc3)N2[C@@H](c2ccccc2OCCO)[C@]12C(=O)Nc1ccc(C#Cc3ccc(OC)cc3)cc12	-19
Cc1cc(Cl)ccc1OC(C)C(=O)Nc1cccc(-c2nnc(-c3ccccc3)o2)c1 (centres undefined)	-1
Cc1cccc(C)c1OCC(=O)Nc1ccccc1C(=O)NC1CCCCC1	-15
C=CCN1CCc2cc(OC)c(OC)cc2C1C#Cc1ccccc1 (centres undefined)	-8
Cc1cc(C)cc(N(C(C)C(=O)O)S(C)(=O)=O)c1 (centres undefined)	-15
COC(=O)COc1cccc(NC(=O)c2ccccc2I)c1	-14
C[C@@H](O)[C@@H](O)[C@@H](O)C/C=N/NC(=O)c1ccccn1	-1
COc1ccc(/C=N/NC(=O)CCCCC(=O)NO)cc1	-4
O=C(O)CCCCCCC(=O)Nc1ccc(C2CC(CSc3nc(-c4ccccc4)c(-c4ccccc4)o3)OC(c3ccccc3)O2)cc1 (centres undefined)	92*
C[C@@H]1CN([C@H](C)CO)S(=O)(=O)c2ccc(C3=CCCC3)cc2O[C@@H]1CN(C)C(=O)CC1CC1	15
O=C(O)CCCCCCC(=O)N/N=C/CCC1CCCCC1	11
COc1c(O)cc2c(=O)oc3c(OC)c(O[C@@H]4OC[C@@H](O)[C@H](O)[C@H]4O)cc4c(=O)oc1c2c34	80*
COc1ccccc1-c1cc(-c2ccccc2)nc(SCC(=O)c2cc3ccccc3oc2=O)c1C#N	-12
CC(=O)N(C)c1ccc(OCC(O)Cn2c3ccc(Cl)cc3c3cc(Cl)ccc32)cc1 (centres undefined)	4
CC1(C)COC(CCC/C=N/NC(=O)CCCCCCC(=O)O)OC1	4
Cc1ccccc1/C=N/NC(=O)CCCCC(=O)NO	16
O=C(N/N=C/c1ccc2ccccc2c1O)c1ccccn1	-4
COC(=O)c1ccc(OCC(=O)Nc2ccc(C(C)=O)cc2)cc1	13
C[C@@H]1CN([C@@H](C)CO)S(=O)(=O)c2ccc(C3=CCCCC3)cc2O[C@@H]1CN(C)Cc1ccccc1	27
COc1ccc(NC(=O)CSc2nnc(-c3cccs3)n2-c2ccc(F)cc2)cc1	15
CCn1c(SCc2nc3ccccc3[nH]2)nc2sc(C)c(C)c2c1=O	4
SMILES	PRC2 inh
Cc1cc(C)nc(NS(=O)(=O)c2ccc(Nc3nc(-c4ccc(F)cc4)cs3)cc2)n1	58*
O=C(O)CCCCCC(=O)N/N=C/c1cccc(Br)c1	3
COC(=O)COc1ccc(NC(=O)c2ccc(NC(C)=O)cc2)cc1	-5
CC(O)CCCc1cc(O)cc(O[C@@H]2O[C@H](CO)[C@@H](O)[C@H](O)[C@H]2O)c1 (some centres undefined)	5
COc1c(O)cc2c(c1O)[C@H]1O[C@H](CO)[C@@H](O)[C@H](O)[C@@H]1OC2=O	8
Cc1ccc(/C=N/NC(=O)CCCCCC(=O)Nc2ccccc2O)o1	-18
COc1cc(O)c2c(c1)OC(c1ccc(O)cc1)CC2=O (centres undefined)	-4
Cc1cccc(OCC(=O)Nc2cccc(C(=O)Nc3ccccc3C(=O)O)c2)c1	42
O=C(CC1(O)C(=O)N(CCc2ccccc2)c2ccc(Br)cc21)c1ccncc1 (centres undefined)	1
Cc1nc(-c2ccccc2)sc1C(=O)C1C(=O)C(=O)N(CCN(C)C)C1c1ccccc1 (centres undefined)	-5
CC(C)CC#Cc1ccc2c(c1)O[C@H](CN(C)Cc1ccc(C(=O)O)cc1)[C@@H](C)CN([C@H](C)CO)S2(=O)=O	70*
O=C(CCCCCCC(=O)Nc1ccccc1O)N/N=C/c1ccc(OCc2ccccc2)cc1O	22
CC(Sc1nc(-c2ccccc2)c(C#N)c(=O)[nH]1)C(=O)Nc1ccc(Cl)cc1 (centres undefined)	46
COc1cc(NC(=O)C(C)Oc2ccc(Cl)cc2C)c(C(=O)O)cc1OC (centres undefined)	-4
